Screening data as filed in PubChem.
TSG101-PTAP inh – blocks PTAP/TSG101 interaction to inhibit HIV-1 budding | Q99816 | Fluorescence polarization, FITC-PTAP peptide / Tsg101 binding | Potency, µM (highest dose often 115 µM), for inactives: top-dose activity change, negative = inhibition, most hits filed as inhibitors | 340,000 tested, under 10 active; active = well fitted inhibition curve with a large enough effect in the main read-out, with a control signal flat, not every such curve was filed as active; inconclusive = small, poorly fitted or top-dose-only effect, or effect the other way, or a change in a side signal; inactive = no such curve, though single readings can be large or run the other way; also: % of control where 0% means no effect
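Fluorescence anisotropy tracks displacement of a FITC-tagged PTAP peptide (50 nM) from the Tsg101 binding domain (10 uM), following a 20 min room-temperature incubation at pH 7.5.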
Eya2 phos inh – blocks the phosphatase activity of human Eya2. O00167. recombinant Eya2, OMFP fluorescence dephosphorylation (OMFP is methylfluorescein phosphate). Potency, µM (series often up to 76.9 µM), for the others: top-dose activity, negative = inhibition, hits mostly inhibitors. actives 0.006% (n = 330,000). AID 488837; also: % is scaled to controls: 0 for no effect and ±100 for the full control effect
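Eya2 (0.2 uM) preincubated 10 min at ambient with compound, then OMFP substrate added at 50 uM; 10 min reaction in 50 mM HEPES pH 7.5, 50 mM NaCl, 5 uM MgCl2, 0.05% BSA, 1 mM DTT. Fluorescence read at Ex 485/Em 525 nm.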
USP2a block – blocks human ubiquitin-specific protease USP2a; O75604; USP2 core, Ub-CHOP2 coupled fluorogenic reporter, 485/531; AID 463254; Potency, µM (top dose mostly 38.3 µM), for the others: at the highest dose activity change, negative = inhibition, most hits filed as inhibitors; actives 0.01% (n = 330,000);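 also: plate controls were DMSO wells for no effect and full inhibition by NEM control for full effect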
Target sequence (O75604 whole entry, looked up): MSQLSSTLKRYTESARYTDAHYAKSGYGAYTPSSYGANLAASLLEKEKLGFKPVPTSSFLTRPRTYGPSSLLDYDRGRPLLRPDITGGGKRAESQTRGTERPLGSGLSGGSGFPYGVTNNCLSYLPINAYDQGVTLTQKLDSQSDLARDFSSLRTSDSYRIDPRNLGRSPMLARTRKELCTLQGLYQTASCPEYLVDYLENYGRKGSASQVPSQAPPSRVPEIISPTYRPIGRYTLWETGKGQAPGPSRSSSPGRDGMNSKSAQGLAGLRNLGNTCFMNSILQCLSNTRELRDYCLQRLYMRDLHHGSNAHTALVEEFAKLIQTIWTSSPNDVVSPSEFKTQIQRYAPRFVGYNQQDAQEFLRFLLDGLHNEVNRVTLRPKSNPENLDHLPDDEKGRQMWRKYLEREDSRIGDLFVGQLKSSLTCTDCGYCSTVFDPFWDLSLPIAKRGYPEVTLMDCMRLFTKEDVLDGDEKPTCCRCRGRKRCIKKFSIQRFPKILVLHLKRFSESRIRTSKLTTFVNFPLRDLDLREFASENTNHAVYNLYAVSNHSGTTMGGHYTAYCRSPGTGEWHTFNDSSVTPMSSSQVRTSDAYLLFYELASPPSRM
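Cell-free coupled assay: 10nM USP2 core preincubated 30min RT with compound in Tris-HCl pH 8.0/CaCl2/CHAPS buffer, then 25nM Ub-CHOP2 and 25nM reporter substrate; fluorescence (Ex 485/Em 531) read after 60min RT, normalized to NEM inhibition, concentration-response curves fitted.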
12-LOX inh – blocks human arachidonate 12S-lipoxygenase | AID 1671190 | Potency, µM (highest dose often 108 µM), for inactives: at the highest dose activity change, negative = inhibition, usual class: inhibitors | purified 12hLO, xylenol orange hydroperoxide absorbance | actives 1.1% (n = 580,000); also: % is scaled to controls: 0 for no effect and ±100 for the full control effect
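Hydroperoxide product was detected by ferrous iron/xylenol orange as the 573 to 405 nm absorbance ratio. Arachidonic acid at 40 uM (final) was turned over for 30 min at room temperature by 150 nM human 12hLO, pH 7.0 Hepes buffer, after 15 min compound preincubation.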
Numbers without * were called inactive; u = inconclusive; x = not tested or not shown; ! = a repeat was not active; [ ] = another dose, or the depositor's remark. Sampled rows, rich in hits. Any-hit rate of the full collection: about 1.1%. Unless noted, calls follow the shape of the dose curve; as a rule, active = well fitted curve in the direction sought with a large enough effect; inconclusive = small, poorly fitted or top-dose-only effect, or another doubt; inactive = no such curve, though single readings can be large; an effect the other way counts as inactive or inconclusive. Potency is read from the fitted curve at half-maximal effect.

SMILES | TSG101-PTAP inh | Eya2 phos inh | USP2a block | 12-LOX inh
O=C(COc1ccccc1F)Nc1ccc(O)c(-c2nc3ccccc3o2)c1 | x | x | x | 4%
COc1cc(-c2nc(CN3CCCC(CN)C3)c(C)o2)cc2c1OCO2 (stereo unspecified) | x | x | x | -12%
Cc1cccc(NC(=O)CNC(=O)CCc2nc3sc4c(c3c(=O)[nH]2)CCCC4)c1C | 4% | 10% | 5% | 10µM*
O=C1N(c2ccccc2)c2ccccc2C12CCN(Cc1ccsc1)C2 (stereo unspecified) | x | x | x | 8%[6.33 µM]
Cc1cc(NC(=O)C(C)(C)Oc2nn(CCOc3ccccc3)c3ccccc23)n(C)n1 | x | x | x | -25%[176 µM]
CSc1nsc(/C=C/Nc2ccc(O)cc2C)c1C#N | 20% | 8% | -1% | 35µM*
CN(CC(=O)Nc1ccc(Cl)cc1)C(=O)COc1cccc(F)c1 | x | x | x | 40µM*
Cc1ccccc1CC(=O)Nc1cc(C(C)(C)C)on1 | -3% | -4% | -1% | 5µM*
CCN1CCN(CC(=O)Nc2ccc(OC(F)(F)F)cc2)CC1 | 1% | -8% | -1% | 0.5µM*
C=CCOC(=O)C1=C[C@H](c2cn(C(C)=O)c3ccccc23)C[C@H](OCc2ccc(CO)cc2)O1 | 0% | -1% | 5% | 40µM*
CN(C)CCCN(Cc1cccc2ccccc12)Cc1cccc2ccccc12 | x | x | x | 5µM*
CCOC(=O)c1c(NC(=O)C2=C(C)NC(=S)NC2c2ccccc2C(F)(F)F)sc(C)c1C (stereo unspecified) | 0% | -4% | 2% | 25µM*
O=C(CSc1nnnn1-c1ccc(F)cc1)c1ccc(O)c(O)c1 | -3% | 2% | 5.6µM* | 14µM*
CN(C)c1ccc(C(=O)N2CCC3(CC2)NC(=O)N(c2cccc(F)c2)N3)cc1 | x | x | x | 5µM*
COCCSc1nc2c(c(=O)[nH]c(=O)n2C)n1CCCc1ccccc1 | -7% | -7% | -4% | 28µM*!
CCOP(=O)(OCC)c1nc(-c2ccc([N+](=O)[O-])cc2)oc1NCc1ccc(C)cc1 | x | x | x | 10µM*
CC(=O)C1=C(O)C(=CC=Cc2ccccc2)OC1=O | x | x | x | 16µM*
C/C(=N/Nc1ccc(S(=O)(=O)Nc2ccc(Cl)cc2)cc1[N+](=O)[O-])c1cccc([N+](=O)[O-])c1 | x | x | x | -8%
Cc1ccc(NCC(=O)Nc2cc(C(F)(F)F)ccc2-n2cncn2)c(F)c1 | x | x | x | 0%
COc1ccc(CN2C(=O)C(n3cccc3)c3ccccc32)cc1 (stereo unspecified) | x | x | x | -23%
COC(=O)[C@@H]1Cc2ncn(Cc3ccc(OC)cc3)c2CN1S(=O)(=O)c1ccc(F)cc1 | x | x | x | 27%
Cc1cccc(NC(=O)c2cc(-c3ccc(C)o3)nc3ccccc23)n1 | x | x | x | -116%
CCOC(=O)c1cc(-c2ccccc2C)nn1Cc1cc(CC)no1 | 2% | 0% | 3% | 7.9µM*
Cc1cc2oc(=O)cc(CN3CCCC3)c2cc1Cl | x | x | x | 6.3µM*
O=C(OCC12CC3CC(CC(C3)C1)C2)c1ccc(NCc2cc(O)ccc2O)cc1 | 0% | x | x | 16µM*
SMILES | TSG101-PTAP inh | Eya2 phos inh | USP2a block | 12-LOX inh
FC(F)(F)c1cccc(C2=NOC3(CCN(Cc4ccsc4)C3)C2)c1 (stereo unspecified) | x | x | x | 8%[6.33 µM]
Cc1c2cnn(CC(=O)NCc3ccc(F)cc3)c(=O)c2c(C)n1Cc1ccccc1F | x | x | x | -26%
Cc1cccc(C(=O)NNC(=S)NC(=O)c2ccc(C(C)(C)C)cc2)c1 | x | x | x | 18µM*
CC(C)CCN1CCC(N2CCN(S(=O)(=O)c3ccc4c(c3)CCCC4)CC2)C1=O (stereo unspecified) | x | x | x | -1%
O=C(NCC1(N2CCCCC2)CCCCC1)C1CCN(C(=O)c2ccc(F)cc2)CC1 | x | x | x | -8%
C[C@@H](NS(=O)(=O)c1ccccc1)c1onc(-c2cccnc2)c1C(=O)O | x | x | x | -3%[176 µM]
CC(=O)C1=C(O)C(=O)N(c2ccccn2)C1c1ccccc1[N+](=O)[O-] (stereo unspecified) | -2% | 2% | 7% | 14µM*
COCCNC(=O)Cn1cc(C(=S)N2CCCCC2)c2ccccc21 | -2% | 9% | 5% | -13%
CC(CN1CCN(C/C=C/c2ccccc2)CC1)c1ccccc1 (stereo unspecified) | -4% | 7% | -2% | 0.79µM*
O=[N+]([O-])c1ccccc1-c1ccc(/C=N/O)o1 | x | x | x | -28%
CS(=O)(=O)NCC1CCCN(C(=O)c2ccc3ccccc3n2)C1 (stereo unspecified) | x | x | x | -12%
COCCOCc1nc(C2CCCCN2C(=O)Nc2cccc(C(F)(F)F)c2)no1 (stereo unspecified) | x | x | x | 16%
Cc1cnc(CNc2ccnc(-c3ccc(C(=O)N(C)C)cc3)n2)cn1 | x | x | x | 35µM*
COc1ccc(C2=NN(c3nc4ccccc4s3)C(=O)/C2=C\N(C)C)cc1 | -4% | 4% | -1% | 22µM*
Cc1ccc(S(=O)(=O)N2[C@@H]3CC[C@H]2CC(NC(=O)c2ccncc2)C3)c(C)c1 (stereo partly specified) | x | x | x | 18µM*
COc1ccccc1-c1[nH]nc2ncc(C(=O)NCC3CCOCC3)nc12 | x | x | x | 25%[176 µM]
O=C(NN1CCOCC1)c1ccn(COc2ccc(Br)cc2)n1 | x | x | x | 31%
CC(C)(C)NC(=O)C1CCC(C)(C(=O)O)C1(C)C (stereo unspecified) | 1% | 4% | -1% | 0%
Cc1c(Cl)cnc(NC(=O)COC(=O)CNC(=O)c2ccccc2)c1Cl | -5% | -17% | 1% | u
Cc1c(N/N=C(\C#N)C(=O)c2ccc(Cl)cc2)c(=O)n(-c2ccccc2)n1C | -1% | -2% | 1% | 8.9µM*
CCC(=O)Oc1c(Sc2ccc(Cl)cc2)c(C)nn1-c1ccccc1 | x | x | x | 16µM*
CN1CCC(C(=O)N2Cc3ccccc3CC3(CCCN(Cc4ccccc4)C3)C2)CC1 (stereo unspecified) | x | x | x | 0%[6.33 µM]
COc1ccc(/C=C(/CC(=O)O)c2nc3ccccc3s2)cc1 | x | x | x | 2.2µM*
Cc1ccc(-c2n[nH]c(=S)n2Cc2ccccc2)cc1 | 1% | -8% | 0% | 40µM*
O=C(c1cccc(Cl)c1)N1CCC2(CC1)NC(=O)N(c1ccccc1Cl)N2 | x | x | x | 1.6µM*
SMILES | TSG101-PTAP inh | Eya2 phos inh | USP2a block | 12-LOX inh
Cn1c(=O)c2c(nc(NCCO)n2Cc2ccc(Cl)cc2)n(C)c1=O | x | x | x | 0%
CCOC(=O)C1=C(C)N=C2SC=C(CC(=O)Nc3ccc(C)c(C)c3)N2C1c1cccc(OC)c1 (stereo unspecified) | x | x | x | 20%
O=C(Nc1ccccc1)N1CCC(c2nn(-c3ccc(Cl)cc3)c(=O)[nH]2)CC1 | x | x | x | 32µM*
CC1=C/C(=N\Nc2nncc3ccccc23)CC1 | x | x | x | 50µM*
CC1(OC(=O)C2CCCC2)C(=O)C=C2C=C(c3ccsc3)OC=C2C1=O (stereo unspecified) | -9% | -15% | 7% | 7.9µM*
Brc1ccc(C2=CC(c3cccs3)n3ncnc3N2)cc1 (stereo unspecified) | u | u | u | 40µM*
COc1cccc(CN(CCC(=O)O)Cc2cccc(OC)c2)c1 | x | x | x | 18µM*
COc1ccc(-n2nc3cc(C)c(N)c(Br)c3n2)cc1 | -13% | -14% | 1% | 28µM*
